A selection: hits, their analogues and other compounds. The true share with any hit is near 0.93%.
MEP2 TOR yeast – modulators of MEP2-GFP levels in yeast, primary screen, S. cerevisiae, multiplex flow cytometry, MLPCN library | S. cerevisiae MEP2-GFP strain, 3 h; 100% = DMSO control level | 0.51% of 330,000 active | GFP response vs DMSO, % at 10 µM;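 active = GFP response versus DMSO above a set limit, roughly screen mean plus 3 SD, cut at about 180% in these data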;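 note: median GFP fluorescence of the barcode-gated MEP2-GFP cells per well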
LAP4 TOR yeast – modulators of LAP4-GFP expression in yeast, primary screen, S. cerevisiae, multiplex flow cytometry, MLPCN library. 3 h; median GFP as percent of DMSO wells. GFP response vs DMSO, % at 10 µM. 0.34% of 320,000 active. AID 2023, 2009;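 active = GFP response vs DMSO above a set limit, about the screen mean plus 3 SD, cut at about 150% in these data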
CIT2-GFP yeast – modulators of CIT2-GFP expression in yeast, primary screen, S. cerevisiae, GFP fusion, multiplex flow cytometry, MLPCN library; S. cerevisiae CIT2-GFP strain, 3 h; 100 means same as DMSO wells; GFP response vs DMSO, % at 10 µM; 0.065% of 320,000 active;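 active = GFP response relative to DMSO above a set limit, near the screen mean plus 3 SD, cut at about 150% in these data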;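 note: ratio of well median GFP fluorescence to mean of DMSO wells on the plate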
AGP1-GFP MLPCN – modulators of AGP1-GFP expression in yeast TOR pathway, primary screen, cell-based, multiplex flow cytometry, S. cerevisiae, MLPCN library. 3 h; GFP as percent of DMSO wells. GFP response vs DMSO, % at 10 µM. 0.02% of 320,000 active;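 active = GFP response relative to DMSO above a set limit, near screen average plus 3 SD, cut at about 150% in these data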;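 note: median GFP channel fluorescence of the gated AGP1 strain per well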
RPL19A TOR yeast – RPL19A-GFP expression modulators in yeast, primary screen, cell-based, S. cerevisiae, multiplex flow cytometry, MLPCN. S. cerevisiae RPL19A-GFP strain, 3 h; hits give low values. percent response vs DMSO, % at 10 µM. 0.3% of 330,000 active. AID 2025, 2009;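 active = percent response vs DMSO below 50%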;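 note: median channel GFP fluorescence of the barcoded RPL19A-GFP strain; ratio of sample median GFP to plate DMSO average so 100% = DMSO; lower means less RPL19A-GFP as with rapamycin TOR inhibition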
LAP4 cherry2 – LAP4-GFP expression modulators in yeast, confirmation, cell-based, second cherry pick, flow cytometry. shares compounds with LAP4 TOR yeast. S. cerevisiae LAP4-GFP strain, 3 h. GFP response vs DMSO, % at 10 µM. 20% of 590 active. AID 2621, 2010;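 active = GFP signal as percent of the solvent control above about 150%, meaning raised reporter expression, limit read from the data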;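 note: ratio of well median GFP fluorescence to plate DMSO mean so 100% = DMSO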
MEP2 cherry2 – modulators of MEP2-GFP levels in yeast, confirmation, S. cerevisiae, flow cytometry GFP, second cherry picks. GFP response vs DMSO, % at 10 µM. AID 2622, 2010. 10% of 590 active. shares compounds with LAP4 TOR yeast. S. cerevisiae MEP2-GFP strain, 3 h;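 active = GFP signal above 150% of the solvent control wells, that is a rise of more than half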;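 note: median channel GFP fluorescence of all gated yeast cells per well; ratio of median GFP to plate DMSO average so 100% = DMSO level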
RPL19A-GFP pick2 – RPL19A-GFP modulators in TOR pathway yeast, confirmation, cell-based, S. cerevisiae, flow cytometry, second cherry pick. 3% of 590 active. GFP response vs DMSO, % at 10 µM. shares compounds with LAP4 TOR yeast. S. cerevisiae RPL19A-GFP strain, 3 h; hits give low values; 100% means same as DMSO wells;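 active = under 65% GFP response relative to DMSO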;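 note: median GFP channel fluorescence per well over the all cells gate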
CIT2-GFP pick2 – modulators of CIT2-GFP expression in yeast, confirmation, flow cytometry, second cherry pick, single plex. 8% of 590 active. S. cerevisiae CIT2-GFP strain, 3 h; DMSO control wells read 100%. GFP response vs DMSO, % at 10 µM. AID 2624, 2010. shares compounds with LAP4 TOR yeast;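 active = GFP response vs DMSO above about 150%, limit read from the data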;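 note: median green fluorescence per well over all gated yeast cells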
AGP1 GFP CP2 – AGP1-GFP expression modulators, hit retest, confirmation, cell-based, flow cytometry, S. cerevisiae, cherry pick set 2; 590 tested, under 10 active; shares compounds with LAP4 TOR yeast; percent response vs DMSO, % at 10 µM; S. cerevisiae AGP1-GFP strain, 3 h; AID 2643, 2010;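 active = over 150 percent of DMSO response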;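 note: median GFP channel fluorescence over all cells without mother daughter split; sample median GFP divided by mean DMSO control so 100% equals DMSO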
s288c autofluor – compound autofluorescence in yeast s288c, dose response, artefact control for yeast TOR pathway GFP screen, s288c strain. shares compounds with LAP4 TOR yeast. S. cerevisiae s288c, 520 nm autofluorescence, flow cytometry, 3 h; hits give high values; zero means same as solvent-only cells. fluorescence change (kMESF span) at 33 µM. 610 tested, under 10 active. AID 2757, 2010;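 active = fluorescence span over the dose series, or activity score, above about 33, limit read from the data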
Active calls of the source: *; nt = no result given; + = active, no number; [ ] = remark or other dose.

SMILES	MEP2 TOR yeast	LAP4 TOR yeast	CIT2-GFP yeast	AGP1-GFP MLPCN	RPL19A TOR yeast	LAP4 cherry2	MEP2 cherry2	RPL19A-GFP pick2	CIT2-GFP pick2	AGP1 GFP CP2	others
COc1ccc2c(c1)C(=O)N(c1ccccc1OC)C(=O)C2(C)C	102	115	91	99	94	nt	nt	nt	nt	nt
CC1CC(C)CN(C(=O)COC(=O)CCC(=O)c2cccs2)C1 (stereo not drawn)	97	165*	79	111	86	99	102	97	109	106
CC(=O)Nc1ccc(S(=O)(=O)N2CCN=C2SCc2ccc([N+](=O)[O-])cc2)cc1	91	103	90	100	96	nt	nt	nt	nt	nt
COc1ccc(C(=O)N2CCCC(N3CCN(c4ccccc4F)CC3)C2)c(OC)n1 (stereo not drawn)	103	106	97	108	97	nt	nt	nt	nt	nt
CCCc1cc(=O)oc2cc(C)cc(OCC(=O)NC3CC3)c12	142	90	106	16	51	98	100	99	104	98	s288c autofluor=0.1
Cc1cccc(/C=C/C(=O)c2ccc([N+](=O)[O-])o2)c1	84	176*	80	61	90	247*	150*	93	157*	102	s288c autofluor=9.7
O=C(CCCc1ccccc1)NCCS(=O)(=O)N1CCN(c2ccc(F)cc2)CC1	99	93	92	100	91	nt	nt	nt	nt	nt
O=C(N/N=C/c1c(F)cccc1Cl)C1CC1	108	102	95	98	100	nt	nt	nt	nt	nt
COc1ccccc1C(=O)Nc1ccc(Br)cc1C	102	188*	83	107	82	104	105	98	96	96
COc1ccc(C2=NN(C(=O)c3ccccc3)C(c3ccc(OC)c(OC)c3)C2)c(OC(C)=O)c1 (stereo not drawn)	+	101	113	83	95	102	105	100	104	99
CC1(C)C(=O)Nc2ccccc2N1C(=O)COc1ccccc1C#N	99	158*	92	117	87	100	100	98	107	99
CC1(C)Cc2cccc(OCC(=O)Nc3ccccc3C(F)(F)F)c2O1	129	113	103	104	104	nt	nt	nt	nt	nt
Cc1ccc(OCCCC(=O)NC2CCCCC2)cc1	104	103	96	103	102	nt	nt	nt	nt	nt
N/N=C(/Cc1nc2ccccc2[nH]1)c1ccc([N+](=O)[O-])cc1	100	109	106	101	108	nt	nt	nt	nt	nt
O=C1CCCC(=O)N1c1ccc(O)cc1	97	97	101	102	103	nt	nt	nt	nt	nt
